This is an account of results in PubChem BioAssay (Tox21).

The structures appear in SMILES notation. Results filed as inconclusive are left out. The source made the active and inactive calls. Unless noted, calls follow the shape of the dose curve; as a rule, active = well fitted curve in the direction sought with a large enough effect in the repeat runs; inconclusive = weak or mixed curves; inactive = no such curve, though single readings can be large; an effect the other way counts as inactive or inconclusive.

A short description of assay [1]: qHTS assay to identify small molecule antagonists of the glucocorticoid receptor (GR) signaling pathway - cell viability counter screen (AID 720693). Also: nearly all actives have a fitted effect of over 55% in size. The note with it: GR-bla HeLa viability, CellTiter-Glo luminescence, 18 h, with 5 nM dexamethasone present; series mostly up to 58.5 µM. On the technique in general: Quantitative high-throughput screening tests each substance at several concentrations.

Assay [2] is described as follows: qHTS assay for identifying genotoxic compounds that show differential cytotoxicity against isogenic chicken DT40 cell lines with known DNA damage response pathways - wild type cell line (AID 743012). Also: nearly all actives have a fitted effect of over 60% in size. Also: potency is read from the fitted curve at half-maximal effect. Conditions: DT40 wild type chicken cells viability, CellTiter-Glo, 40 h; series mostly up to 68.4 µM. Put shortly:
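CellTiter-Glo luminescence readout of viability in wild type DT40 cells after 40 h compound exposure at 37 C/5% CO2; 300 cells/well; reagent incubated 30 min at room temperature before reading.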

Assay [3] in a line: qHTS assay to identify small molecule antagonists of the androgen receptor (AR) signaling pathway - cell viability counter screen (AID 743033; also: nearly all actives have a fitted effect of over 45% in size). The note with it: AR-bla HEK293 viability, CellTiter-Glo luminescence, 16 h; series mostly up to 58.5 µM.
Assay [4] in a line: qHTS assay to identify small molecule antagonists of the androgen receptor (AR) signaling pathway using the MDA cell line - cell viability counter screen (AID 743041; also: nearly all actives have a fitted effect of over 45% in size). The note with it: MDA-kb2 viability, CellTiter-Fluor, 16 h, cells co-treated with R1881 androgen agonist; series mostly up to 70.3 µM. Put shortly:
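In this qHTS counter assay, fluorescence intensity after CellTiter-Fluor addition indicated viability of MDA-kb2 AR-luc cells given compounds and R1881 for 16 h at 37C.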

A short description of assay [5]: qHTS assay to identify small molecule antagonists of the thyroid receptor (TR) signaling pathway - cell viability counter screen (AID 743064). Also: nearly all actives have a fitted effect of over 50% in size. Also: potency is read from the fitted curve at half-maximal effect. The note with it: GH3.TRE-Luc viability, CellTiter-Fluor, 24 h; series mostly up to 70.3 µM. The essentials:
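Fluorescence from CellTiter-Fluor, added after 23.5 h exposure at 37 °C, reported viability of GH3.TRE-Luc cells co-treated with compound and 1 nM T3. Measured in the same wells as the luciferase TR readout.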

Assay [6] in a line: qHTS assay to identify small molecule antagonists of the thyroid receptor (TR) signaling pathway (AID 743065). Also: nearly all actives have a fitted effect of over 55% in size. Also: potency is read from the fitted curve at half-maximal effect. The note with it: GH3.TRE-Luc, T3-stimulated luciferase inhibition, 23.5 h; series mostly up to 70.3 µM. The essentials: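 GH3.TRE-Luc rat pituitary cells carrying two TR response elements driving luciferase were plated for 4 h, given compound plus 1 nM T3 (final), and incubated 23.5 h at 37 C. ONE-Glo luminescence measured reporter inhibition; CellTiter-Fluor fluorescence tracked cytotoxicity.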

Assay [7] has as its system thyroid hormone receptor (rat, GH3 cells). The assay is described as follows: qHTS assay to identify small molecule agonists of the thyroid receptor (TR) signaling pathway (AID 743066; calls by dose curve). Conditions: GH3.TRE-Luc cells, TR agonist luciferase, 24 h; series mostly up to 83.9 µM.
The target in assay [8] is Estrogen receptor (Homo sapiens) (UniProt P03372). The assay is described as follows: qHTS assay to identify small molecule antagonists of the estrogen receptor alpha (ER-alpha) signaling pathway (AID 743069; active = well fitted curve in the direction sought with a large enough effect in the signal ratio in the repeat runs, not every such curve was filed as active; the % refers to the signal ratio). The note with it: HEK293 ER-alpha-UAS-bla, beta-lactamase ratio, antagonist mode; series mostly up to 69.4 µM. The essentials: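 A 17beta-estradiol challenge was applied right after compound transfer to ER-alpha-UAS-bla HEK293 cells previously kept in charcoal-stripped serum. Plates stood 18 hr at 37C and 5% CO2; fluorescence was read following 2 hr FRET substrate loading at room temperature.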

A short description of assay [9]: qHTS assay to identify small molecule antagonists of the estrogen receptor alpha (ER-alpha) signaling pathway - cell viability counter screen (AID 743074; calls by dose curve;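 also: HEK293 cells carrying ER-alpha-UAS-bla reporter stimulated with 17beta-estradiol; nearly all actives have a fitted effect of over 45% in size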). The note with it: ERalpha-bla HEK293 viability, CellTiter-Glo luminescence, 18 h; series mostly up to 69.4 µM.
Assay [10] has as its target Estrogen receptor (Homo sapiens) (UniProt P03372). The assay is described as follows: qHTS assay to identify small molecule agonists of the estrogen receptor alpha (ER-alpha) signaling pathway (AID 743075; calls by dose curve;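 also: HEK293 GripTite cells with ER-alpha and UAS-driven beta-lactamase reporter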). Conditions: HEK293 ER-alpha-UAS-bla, beta-lactamase FRET ratio, 18 h; series mostly up to 70.1 µM.
For assay [11] the target is unchanged. The assay is described as follows: qHTS assay to identify small molecule agonists of the estrogen receptor alpha (ER-alpha) signaling pathway using the BG1 cell line (AID 743079). Also: nearly all actives have a fitted effect of over 20% in size. Also: potency is read from the fitted curve at half-maximal effect. The note with it: BG1Luc4E2 cells, ERE-luciferase agonist, 22 h; series mostly up to 70.3 µM.
The nature of assay [12]: qHTS assay to identify small molecule antagonists of the estrogen receptor alpha (ER-alpha) signaling pathway using the BG1 cell line (AID 743080; calls by dose curve;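 also: BG1 cells stimulated with 17beta-estradiol alongside compound; nearly all actives have a fitted effect of over 25% in size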). Conditions: BG1Luc4E2 ERE-luciferase antagonist mode, luminescence; series mostly up to 70.3 µM. The essentials: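 Endogenous full-length ER-alpha in BG1-Luc-4E2 cells drives a stably integrated 4×ERE luciferase gene; compounds were tested against 17beta-estradiol over 21.5 h, with luminescence and multiplexed viability fluorescence recorded.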

Assay [13] can be described thus: qHTS assay to identify small molecule antagonists of the estrogen receptor alpha (ER-alpha) signaling pathway using the BG1 cell line - cell viability counter screen (AID 743081).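 Also: compound given together with 17beta-estradiol as the ER stimulus; nearly all actives have a fitted effect of over 45% in size.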 Also: potency is read from the fitted curve at half-maximal effect. Conditions: BG1Luc4E2 viability, CellTiter-Fluor, 22 h; series mostly up to 70.3 µM.
The next assay deals with Aromatase (Homo sapiens) (UniProt P11511). The assay is described as follows: qHTS assay to identify aromatase inhibitors (AID 743083). Also: nearly all actives have a fitted effect of over 55% in size. Also: potency is read from the fitted curve at half-maximal effect. Conditions: MCF-7 aro ERE, testosterone-driven ERE luciferase, 24 h; series mostly up to 70.3 µM.
Assay [14] in a line: qHTS assay for identifying genotoxic compounds that show differential cytotoxicity against isogenic chicken DT40 cell lines with known DNA damage response pathways - Rad54/Ku70 mutant cell line (AID 743015). Also: nearly all actives have a fitted effect of over 60% in size. Also: potency is read from the fitted curve at half-maximal effect. The note with it: DT40 Rad54/Ku70 mutant viability, CellTiter-Glo, 40 h; series mostly up to 66.8 µM.
Assay [15] in a line: qHTS assay for identifying genotoxic compounds that show differential cytotoxicity against isogenic chicken DT40 cell lines with known DNA damage response pathways - Rev3 mutant cell line (AID 743014). Also: nearly all actives have a fitted effect of over 55% in size. Also: potency is read from the fitted curve at half-maximal effect. Conditions: chicken DT40 Rev3-/- viability, CellTiter-Glo, 40 h; series mostly up to 68.4 µM.

Chain of Aromatase (Homo sapiens) (P11511 whole entry, looked up): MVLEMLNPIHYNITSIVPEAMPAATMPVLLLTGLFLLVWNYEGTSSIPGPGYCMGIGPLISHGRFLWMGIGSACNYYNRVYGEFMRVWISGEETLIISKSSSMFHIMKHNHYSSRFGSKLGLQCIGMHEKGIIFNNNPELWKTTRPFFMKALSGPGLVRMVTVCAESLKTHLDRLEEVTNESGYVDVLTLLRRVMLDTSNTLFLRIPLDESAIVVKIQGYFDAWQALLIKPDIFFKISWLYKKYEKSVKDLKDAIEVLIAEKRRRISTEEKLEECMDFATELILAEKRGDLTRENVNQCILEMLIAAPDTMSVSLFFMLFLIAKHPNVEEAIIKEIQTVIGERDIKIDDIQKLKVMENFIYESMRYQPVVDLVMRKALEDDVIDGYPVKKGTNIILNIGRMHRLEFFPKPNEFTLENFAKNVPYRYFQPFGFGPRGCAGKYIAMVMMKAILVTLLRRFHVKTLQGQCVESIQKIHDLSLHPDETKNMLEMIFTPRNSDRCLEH
Chain of Estrogen receptor (Homo sapiens) (P03372 whole entry, looked up): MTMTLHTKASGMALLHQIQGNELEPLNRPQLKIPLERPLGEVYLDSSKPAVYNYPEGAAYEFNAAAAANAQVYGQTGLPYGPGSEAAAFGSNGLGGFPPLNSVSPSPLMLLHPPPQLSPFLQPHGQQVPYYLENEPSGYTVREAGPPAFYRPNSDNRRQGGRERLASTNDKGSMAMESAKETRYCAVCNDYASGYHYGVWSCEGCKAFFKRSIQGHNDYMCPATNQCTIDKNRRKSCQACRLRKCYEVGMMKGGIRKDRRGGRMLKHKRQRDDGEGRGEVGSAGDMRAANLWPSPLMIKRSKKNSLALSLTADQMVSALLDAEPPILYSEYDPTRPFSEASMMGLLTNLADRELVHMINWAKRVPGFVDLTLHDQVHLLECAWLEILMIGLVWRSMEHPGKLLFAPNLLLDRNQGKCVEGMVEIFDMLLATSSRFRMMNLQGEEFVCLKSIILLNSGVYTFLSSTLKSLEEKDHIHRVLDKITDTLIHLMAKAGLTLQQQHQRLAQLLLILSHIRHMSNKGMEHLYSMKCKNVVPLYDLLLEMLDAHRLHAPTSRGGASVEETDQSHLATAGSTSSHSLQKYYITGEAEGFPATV

`Nc1cccc(S(=O)(=O)c2cccc(N)c2)c1`: the Potency entry in [1], in assay [3], in assay [4], in assay [5], in assay [6] and in assay [7] was “inactive” in each case. For the same molecule, the Potency result in assay [8], in assay [9], in assay [10], in [11], in assay [12] and in assay [13] was “inactive” each time. Further, in the assay with Aromatase (Homo sapiens), the Potency result was “inactive”. In [2], the Potency is 61.1 µM (active).

As for `O=C1C(O)=C(O)C(=O)C(O)=C1O`, the Potency result in assay [1], in assay [2], in assay [14], in assay [3], in assay [4] and in assay [6] was “inactive” throughout. Further, the Potency result in assay [7], in assay [8], in [9], in assay [10], in [11] and in assay [12] was “inactive” throughout. Further, the Potency entry (in [13]; in the assay with Aromatase (Homo sapiens)) was “inactive” in each case.

Regarding `CN(C)CCN(Cc1ccc(Cl)cc1)c1ccccn1`, the Potency entry in assay [1], in assay [3], in assay [4], in assay [7], in [9] and in [13] was “inactive” throughout. For the same molecule, in the assay with Aromatase (Homo sapiens), the Potency entry is “inactive”. Besides, the results for the Potency in [2], in [5] and in assay [6] were 12.7 µM (active), 11.4 µM (active) and 10.1 µM (active), respectively.

On to `C=CCOC(=O)CCC1CCCCC1`, for which the Potency entry in assay [1], in assay [15], in assay [14], in assay [3], in assay [4] and in [5] was “inactive” throughout. Moreover, the Potency result (in assay [6]; in [7]; in assay [9]; in assay [13]; with Aromatase (Homo sapiens)) was “inactive” each time.

Turning to `Brc1c2ccccc2cc2ccccc12`, the Potency entry in assay [1], in assay [15], in assay [14], in [3], in assay [4] and in assay [5] was “inactive” in each case. Further, the Potency result in assay [6], in [7], in assay [9] and in assay [13] was “inactive” in each case. For the same molecule, the Potency in assay [11] was 30.9 µM (active).

Take `CCCCCCc1ccc(-c2ccc(C#N)cc2)cc1`: the Potency result in assay [1], in assay [2], in [14], in [3], in assay [4] and in assay [5] was “inactive” each time. Further, the Potency entry in assay [6], in [7], in [9] and in assay [13] was “inactive” in each case.

On to `CC/C=C\CCOC(=O)CC`, for which the Potency result in [1], in assay [15], in assay [14], in assay [3], in [4] and in assay [5] was “inactive” in each case. In addition, the Potency result (in [6]; in assay [7]; in assay [9]; in assay [13]; with Aromatase (Homo sapiens)) was “inactive” in each case.

Regarding `Nc1c(CC(=O)O)cccc1C(=O)c1ccc(Br)cc1`, the Potency result in [1], in [2], in [14], in assay [4], in assay [5] and in [7] was “inactive” in each case. Further, the Potency entry in [8], in assay [9], in assay [10], in [11], in assay [12] and in assay [13] was “inactive” throughout. Besides, the Potency entry with Aromatase (Homo sapiens) is “inactive”.

As for `O=P(O)(OCc1ccccc1)OCc1ccccc1`, the Potency result in assay [1], in assay [15], in [14], in assay [3], in [4] and in assay [5] was “inactive” each time. The Potency entry in [6], in [8], in [9], in assay [10], in assay [11] and in assay [12] was “inactive” in each case. Moreover, the Potency entry (in [13]; in the assay with Aromatase (Homo sapiens)) was “inactive” throughout.

Consider `CC(C)(C)Cl`, for which the Potency entry in [1], in [15], in [14], in assay [3], in assay [4] and in [5] was “inactive” each time. Moreover, the Potency result in assay [6], in [7], in assay [8], in [10], in assay [12] and in assay [13] was “inactive” each time. For the same molecule, in the assay with Aromatase (Homo sapiens), the Potency entry was “inactive”. For the same molecule, the Potency in [11] was 64.4 µM (active).

For the molecule `S=C([S-])NCCNC(=S)[S-].[Mn+2]`, the Potency entry (in assay [1]; in assay [3]; in assay [4]; in [6]; in assay [7]; with Aromatase (Homo sapiens)) was “inactive” in each case. Also, the Potency in [2] and in assay [14] was 61.1 µM (active) in each case.

Take `CCOc1ccc(N)c([N+](=O)[O-])c1`: the Potency entry in assay [1], in assay [2], in assay [14], in assay [3], in assay [5] and in assay [6] was “inactive” each time. Also, the Potency entry in assay [7], in assay [8], in assay [9], in assay [10], in assay [11] and in assay [12] was “inactive” each time. The Potency result (in assay [13]; in the assay with Aromatase (Homo sapiens)) was “inactive” in each case.

As for `O=C(O)c1nc(Cl)c(Cl)c(Cl)c1Cl`, the Potency entry in assay [1], in assay [15], in assay [3], in assay [4], in assay [6] and in [7] was “inactive” each time. In addition, the Potency result in assay [9] and in assay [13] was “inactive” each time. In addition, in [14], the Potency is 61.1 µM (active).

Regarding `O=C1[C@H]2CCCC[C@H]2C(=O)N1CCCCN1CCN(c2nsc3ccccc23)CC1`, the Potency entry in assay [1], in assay [7], in assay [8], in assay [9], in assay [10] and in assay [11] was “inactive” throughout. For the same molecule, the Potency result in assay [12] is “inactive”. Moreover, the Potency in assay [15] was 5.96 µM (active); in assay [14], 5.96 µM (active); in [5] it was 21.1 µM (active); in assay [6], 29.8 µM (active); in assay [13] it was 29.8 µM (active); with Aromatase (Homo sapiens), 29.8 µM (active).

On to `C1CCCNCCC1`, for which the Potency result in assay [1], in assay [15], in assay [14], in assay [3], in [4] and in assay [6] was “inactive” throughout. Also, the Potency result (in [7]; in assay [9]; in assay [13]; with Aromatase (Homo sapiens)) was “inactive” each time.

For the molecule `CCN(CC)CCOC(=O)C(c1ccccc1)C1CCCCC1` (centres undefined), the Potency entry in assay [1], in assay [4], in assay [8], in assay [9], in assay [10] and in [11] was “inactive” in each case. Moreover, the Potency result (in assay [12]; in assay [13]; with Aromatase (Homo sapiens)) was “inactive” each time. Besides, the Potency in [15] was 10.6 µM (active); in [14] it was 23.7 µM (active); in [5] it was 26.6 µM (active).

On to `CC1=CC=C(C(C)C)CC1`, for which the Potency entry in assay [1], in assay [15], in assay [3], in assay [4], in [5] and in assay [8] was “inactive” each time. Besides, the Potency entry (in assay [9]; in [10]; in [11]; in [12]; in [13]; in the assay with Aromatase (Homo sapiens)) was “inactive” each time.

`CCN(CC)CCOC(=O)C(Cc1cccc2ccccc12)CC1CCCO1` (centres undefined): the Potency entry in [1], in [15], in [14], in assay [3], in [4] and in assay [5] was “inactive” throughout. The Potency result (in assay [9]; in assay [13]; in the assay with Aromatase (Homo sapiens)) was “inactive” in each case.
